# Assay outcomes: PubChem, National Center for Advancing Translational Sciences (NCATS)
# Pf Dd2 growth – Plasmodium falciparum Dd2 growth inhibition; P. falciparum Dd2 growth, SYBR Green, 72 h; Potency, µM (highest dose often 28.9 µM), most hits filed as inhibitors; actives 4.3% (n = 120,000); active = well fitted inhibition curve with a large enough effect; also: nearly all actives have a fitted effect of over 65% in size
#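 Infected erythrocytes (Dd2, 0.3% parasitemia, 2.5% hematocrit final) are added to compound in RPMI-1640/Albumax II medium, grown 72 h at 37C in low oxygen, then lysed with saponin/Triton-X containing SYBR Green and read by fluorescence.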
# Numbers stand for hits; 0 = inactive. This is one part of a sample in which hits are shown more often than they occur.
SMILES,Pf Dd2 growth
COCC(=O)NC1CCC12CCN(C(=O)c1cccs1)CC2 (stereo not given),0
CS(=O)(=O)c1ccc(CN2CCCC(c3ccccc3)C2)cc1 (stereo not given),0
O=C(NCc1ccccc1Cl)c1csc(N2CCN(c3ccc(F)cc3)CC2)n1,0
Cc1ncc(CO)c2c1Oc1nc(-c3ccccc3)nc(SCC(=O)Nc3cccc(C(F)(F)F)c3)c1C2,0
COc1cc(NS(=O)(=O)c2cc(Br)cc3c2N(C(=O)C2CC2)CC3)cc(OC)c1,0
CCS(=O)(=O)c1ncc(Cl)c(C(=O)N(Cc2ccccc2)Cc2ccco2)n1,0
COc1cccc(N2CCN(C(=O)C3CC(=O)N(c4n[nH]c5cccc(F)c45)C3)CC2)c1 (stereo not given),0
CCc1ccc(NC(=O)Cn2nc3n(c2=O)CCCCC3)cc1,0
Cc1cccc(C(=O)N2CCCCCCNC(=O)[C@@H]3C[C@@H](c4nc(C(C)C)no4)C[C@@H]32)c1,0
COc1ccc(Nc2c3c(nc4ccc(NC(=O)/C=C/c5cc(OC)c(OC)c(OC)c5)cc24)CCCC3)cc1OC,2.5µM
CS(=O)(=O)N1C[C@@H](C(=O)Nc2ccc(N3CCOCC3)cc2)[C@H](c2ccncc2)C1,0
Cc1cc(C(=O)N2C[C@@H](Oc3cccnc3)C[C@H]2C(=O)N2CCOCC2)n(C)n1,0
CCc1ccc(CN2CCC(CO)(CN3CCCC3)CC2)cc1,7.1µM
Cc1nc(C)c(C(=O)N2CCCCCCNC(=O)[C@@H]3C[C@@H](c4nc(C(C)C)no4)C[C@@H]32)s1,0
O=C(NCCc1ccncc1)C1c2ccccc2C(=O)N(Cc2ccccc2)C12CCCC2 (stereo not given),0
Cc1ccccc1Nc1nnc(-c2ccc(C)c(S(=O)(=O)NCC3CCCO3)c2)c2ccccc12 (stereo not given),5.6µM
COc1c(Cl)cc(C(=O)Nc2cc(-c3nc4ccccc4[nH]3)ccc2C)cc1Cl,0
COCC(=O)N(C1CCOCC1)C1CCN(S(=O)(=O)c2cccnc2)CC1,0
CC1=C[C@@H](CN2CCC(CO)CC2)[C@H](C(C)C)C[C@H]1Cc1nnc(-c2ccccc2)o1,0
CC(C)N1C(=O)C2(CCCC2)C1C(=O)N1CCc2ccccc21 (stereo not given),0
O=C(NCc1nnc2c(-c3nc(C4CC4)no3)cccn12)c1cccc(F)c1,0
CSc1ccc(-c2noc(-c3nnn4c3COC(c3ccc(Cl)cc3)C4)n2)cc1 (stereo not given),0
CCCNC(=O)N1CCC(O)(c2csc(CN3CC[C@@H](O)C3)n2)CC1,0
CCCc1ccc(S(=O)(=O)NC2CCN(c3ccc(=O)n(CC4CC4)n3)CC2)cc1,0
COc1ccc(C)cc1NC(=O)CSc1ccc(-c2ccccn2)nn1,8.91µM
SMILES,Pf Dd2 growth
O=C(NCc1ccc(Cl)cc1)c1ccn2nccc2c1,0
O[C@H]1[C@H](NCc2cccc(C(F)(F)F)c2)[C@@H](c2ccc(N3CCOCC3)nc2)C[C@H]1O,0
COC(=O)c1ccccc1NC(=O)O[C@@H]1CO[C@H]2[C@@H]1OC[C@@H]2Nc1nccc(-c2ccc(N(C)C)cc2)n1,5.01µM
Cc1nc(CCNC(=O)C(C)(C)C)no1,0
CC(C)NC(=O)C1CN(Cc2ccccc2)C(=O)N1 (stereo not given),0
O=C(CCc1conc1-c1ccc(F)cc1)NCC1CCCO1 (stereo not given),0
COc1ccccc1OCCNC(=O)[C@H]1CCC[C@H]1NC(=O)c1cnc(C)cn1,0
O=C(c1ccsc1)N1CCC2(CC1)NC(=O)N(Cc1ccc(Cl)cc1)C2=O,0
COCC(=O)Nc1ccc(-c2noc([C@@H]3CCCN3Cc3ccc(F)cc3)n2)cn1,0
O=C(NC1C[C@H]2CC[C@@H](C1)N2C(=O)C1CCOCC1)c1ccc(F)cc1 (stereo not given in full),0
O=C1CCCCC(C(=O)NCCCN2CCc3ccccc3C2)N1 (stereo not given),0
O=C(c1ccccn1)N1CC[C@@H]2[C@@H](CCC(=O)N2CCc2cnc[nH]2)C1,0
COc1ccc(CCc2nc(-c3nnn4c3COC(c3ccc(OC)cc3)C4)no2)cc1 (stereo not given),0
O=C(NCCCN1CCN(c2ccccc2)CC1)c1ccc2nc(CCc3ccccc3)oc2c1,7.94µM
COc1ccccc1NC(=O)CSC1=Nc2ccccc2C2=NC(CCC(=O)NCCc3ccccc3)C(=O)N12 (stereo not given),0
Cc1ccc(Cn2c(CO)cnc2SCc2ccc(F)cc2)cc1,0
O=C(c1ccc(Oc2ccccc2)cc1)N1CCNc2cnc(Nc3cccc(C(F)(F)F)c3)nc2C1,0
